# Over roughly 8,300 sequences, “log2 fold change of degron read counts, EGFP-low vs EGFP+ sorted cells (limma voom), compound-induced degradation” has its median near -1.1; the highest 2% begin near 3.2. This is one part of a sample in which the highest values are shown more often than they occur.
# Target: T1, CRBN, Q96SW2
# T1 chain: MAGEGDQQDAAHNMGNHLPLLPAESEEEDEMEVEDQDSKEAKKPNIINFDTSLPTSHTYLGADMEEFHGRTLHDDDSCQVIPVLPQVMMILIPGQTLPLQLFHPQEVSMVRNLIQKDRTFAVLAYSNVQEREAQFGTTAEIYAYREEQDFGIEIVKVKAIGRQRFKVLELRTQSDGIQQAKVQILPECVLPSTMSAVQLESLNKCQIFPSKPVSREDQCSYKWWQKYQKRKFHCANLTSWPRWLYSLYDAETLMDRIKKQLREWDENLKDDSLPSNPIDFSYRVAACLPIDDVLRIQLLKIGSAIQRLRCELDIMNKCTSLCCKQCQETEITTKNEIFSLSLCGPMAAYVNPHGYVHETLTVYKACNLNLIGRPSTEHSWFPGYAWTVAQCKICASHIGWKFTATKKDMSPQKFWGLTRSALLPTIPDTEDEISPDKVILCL
# Assay: log2 fold change of degron read counts, EGFP-low vs EGFP+ sorted cells (limma voom), compound-induced degradation; higher = more compound-induced degradation of the degron-EGFP fusion; degrons are variants of IKZF1/3 zinc finger 2; compound dose not given here
# Details: Jurkat, 18 h
# [1] = compound: compound 19 (5-tert-butyl-thalidomide)
# [2] = compound: compound 22 (5-morpholino-thalidomide)
# [3] = compound: compound 33 (diphenyl IMiD analogue)
# 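Also: pooled lentiviral library of zinc finger degron-EGFP fusions in mCherry-positive Jurkat cells, FACS-sorted after compound exposure, with degron abundance counted by next-generation sequencing.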
Sequence,log2 fold change of degron read counts [1],log2 fold change of degron read counts [2],log2 fold change of degron read counts [3],log2 fold change of degron read counts (compound: thalidomide)
"FICNVCGALFTQKGNLLRHIKL [46F_47I_49N_50V_52G_53A_54L_55F_67L_, Q9UKT9]",-2.12,-1.66,0.0338,-0.727
"FVCDICGALFTQKGNLLRHIKL [46F_47V_49D_50I_52G_53A_54L_55F_67L_, Q9UKT9]",-1.73,-0.858,-0.0343,-0.433
"FCCPICGRFFTQKGNLLRHIKL [46F_47C_49P_50I_52G_53R_54F_55F_67L_, Q9UKT9]",-0.555,-0.77,0.987,-0.278
"FGCPICGHEFTQKGNLLRHIKL [46F_47G_49P_50I_52G_53H_54E_55F_67L_, Q9UKT9]",-1.93,-2.76,-2.07,-2.26
"FWCNQCGHTFTQKGNLLRHIKL [46F_47W_49N_50Q_52G_53H_54T_55F_67L_, Q9UKT9]",-1.74,-2.28,-2.22,-1.67
"FYCEQCGAMFTQKGNLLRHIKL [46F_47Y_49E_50Q_52G_53A_54M_55F_67L_, Q9UKT9]",0.643,1.04,0.255,-1.7
"FHCPICGARFTQKGNLLRHIKL [46F_47H_49P_50I_52G_53A_54R_55F_67L_, Q9UKT9]",2.37,2.5,0.881,0.851
"FTCPICGARFTQKGNLLRHIKL [46F_47T_49P_50I_52G_53A_54R_55F_67L_, Q9UKT9]",1.24,2.95,1.72,3
"FKCPICGARFTQKGNLLRHIKL [46F_47K_49P_50I_52G_53A_54R_55F_67L_, Q9UKT9]",-2.04,-2.6,-2.42,-1.57
"FMCPICGARFTQKGNLLRHIKL [46F_47M_49P_50I_52G_53A_54R_55F_67L_, Q9UKT9]",-0.0501,0.185,1.05,1.11
"FFCPICGARFTQKGNLLRHIKL [46F_47F_49P_50I_52G_53A_54R_55F_67L_, Q9UKT9]",3.13,3.35,1.51,1.26
"FACPICGARFTQKGNLLRHIKL [46F_47A_49P_50I_52G_53A_54R_55F_67L_, Q9UKT9]",3.72,2.53,-0.174,1.31
"FCCPICGARFTQKGNLLRHIKL [46F_47C_49P_50I_52G_53A_54R_55F_67L_, Q9UKT9]",2.53,2.75,1.8,2.55
"FDCPICGARFTQKGNLLRHIKL [46F_47D_49P_50I_52G_53A_54R_55F_67L_, Q9UKT9]",3.35,1.87,1.6,2.76
"FQCPICGARFTQKGNLLRHIKL [46F_47Q_49P_50I_52G_53A_54R_55F_67L_, Q9UKT9]",-0.209,2.05,1.18,3.55
"FICPICGARFTQKGNLLRHIKL [46F_47I_49P_50I_52G_53A_54R_55F_67L_, Q9UKT9]",0.0922,2.32,1.27,2.63
"FICEICGRAFTQKGNLLRHIKL [46F_47I_49E_50I_52G_53R_54A_55F_67L_, Q9UKT9]",-2.83,-1.59,-1.38,-0.306
"FNCPVCGAHFTQKGNLLRHIKL [46F_47N_49P_50V_52G_53A_54H_55F_67L_, Q9UKT9]",2.14,0.242,0.245,0.138
"FRCEQCGAMFTQKGNLLRHIKL [46F_47R_49E_50Q_52G_53A_54M_55F_67L_, Q9UKT9]",-2.73,-3.44,-1.59,-1.56

Sequence,log2 fold change of degron read counts [1],log2 fold change of degron read counts [2],log2 fold change of degron read counts [3],log2 fold change of degron read counts (compound: thalidomide)
"FNCDQCGAAFTQKGNLLRHIKL [46F_47N_49D_50Q_52G_53A_54A_55F_67L_, Q9UKT9]",-1.89,-2.81,-2.8,-2.92
"LHCEICGFHCTQKGNLLRHIKL [46L_47H_49E_50I_52G_53F_54H_55C_67L_, Q9UKT9]",1.32,1.17,1.52,1.23
"LCCNQCGFECTQKGNLLRHIKL [46L_47C_49N_50Q_52G_53F_54E_55C_67L_, Q9UKT9]",-2.68,-2.78,-2.7,-2.45
"FMCDVCGAAFTQKGNLLRHIKL [46F_47M_49D_50V_52G_53A_54A_55F_67L_, Q9UKT9]",-0.0468,1.05,2.19,-0.154
"FCCEVCGADFTQKGNLLRHIKL [46F_47C_49E_50V_52G_53A_54D_55F_67L_, Q9UKT9]",-0.0408,-0.873,0.0623,-0.497
"LQCNQCGFCCTQKGNLLRHIKL [46L_47Q_49N_50Q_52G_53F_54C_55C_67L_, Q9UKT9]",-2.28,-2.29,-2.54,-1.12
"FKCNQCGHRFTQKGNLLRHIKL [46F_47K_49N_50Q_52G_53H_54R_55F_67L_, Q9UKT9]",-2.45,-2.52,-2.56,-2.52
"FDCPVCGAKFTQKGNLLRHIKL [46F_47D_49P_50V_52G_53A_54K_55F_67L_, Q9UKT9]",1.65,0.129,-0.726,1.92
"FHCPVCGAKFTQKGNLLRHIKL [46F_47H_49P_50V_52G_53A_54K_55F_67L_, Q9UKT9]",2.35,1.96,0.171,0.556
"FNCPVCGAKFTQKGNLLRHIKL [46F_47N_49P_50V_52G_53A_54K_55F_67L_, Q9UKT9]",1.67,0.844,-1.26,0.347
"FACPVCGAKFTQKGNLLRHIKL [46F_47A_49P_50V_52G_53A_54K_55F_67L_, Q9UKT9]",3.4,1.28,-1.29,0.727
"FVCPVCGAKFTQKGNLLRHIKL [46F_47V_49P_50V_52G_53A_54K_55F_67L_, Q9UKT9]",-0.585,1.91,-0.53,2.09
"FQCPVCGAKFTQKGNLLRHIKL [46F_47Q_49P_50V_52G_53A_54K_55F_67L_, Q9UKT9]",0.186,2.88,0.361,3.96
"FKCPVCGAKFTQKGNLLRHIKL [46F_47K_49P_50V_52G_53A_54K_55F_67L_, Q9UKT9]",-1.68,-2.82,-3.08,-1.18
"FGCPVCGAKFTQKGNLLRHIKL [46F_47G_49P_50V_52G_53A_54K_55F_67L_, Q9UKT9]",3.82,1.67,-0.46,1.12
"FMCPVCGAKFTQKGNLLRHIKL [46F_47M_49P_50V_52G_53A_54K_55F_67L_, Q9UKT9]",-0.124,-0.0797,0.661,0.797
"FECPVCGAKFTQKGNLLRHIKL [46F_47E_49P_50V_52G_53A_54K_55F_67L_, Q9UKT9]",-0.0658,-1.21,-0.306,2.62
"FWCPVCGAKFTQKGNLLRHIKL [46F_47W_49P_50V_52G_53A_54K_55F_67L_, Q9UKT9]",2.74,3.29,0.923,0.809
"FFCPVCGAKFTQKGNLLRHIKL [46F_47F_49P_50V_52G_53A_54K_55F_67L_, Q9UKT9]",2.79,2.64,0.946,0.56

# — the supplement of paper PMC12645437, “Orthogonal IMiD-Degron Pairs Induce Selective Protein Degradation in Cells” (ACS Chemical Biology, 2025)
